Where “and” joins values, the source holds several entries; their conditions need not be identical. Identical values can stand only once. More than one record can exist for a structure, and the calls need not agree. Calls of active or inactive are those of the source. Unless noted, no stated cut-off is given here; in the data, active means parasite load remaining mostly below about 12% (no sharp cut-off); inactive means mostly above about 10%.
How the values were obtained:
[1] = P. berghei load reduction in hepatocytes – cell-based, HepG2, luciferase luminescence, HepG2 viability, primary screen (AID 624349);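 further: 100% = mean of DMSO negative control wells on the same plate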; conditions: P. berghei liver stage in HepG2, luciferase luminescence, concentration not given here; parasite load remaining: stronger effect = lower value; viability: measured here: HepG2 viability without parasites
[2] = tested on: Hepatitis C virus NS3 helicase; experiment: blockers of NS3h binding to ssDNA – biochemical, fluorescence polarization, LOPAC1280 library, primary screen (AID 687035; in the data active means inhibition above about 37%); conditions: Purified HCV NS3 helicase, Cy5-dT15 ssDNA binding fluorescence polarization; stronger effect = higher value; concentration not given here
[3] = compounds altering Cy5-DNA-NS3h complex signal – biochemical, LOPAC1280, artefact control for HCV NS3 helicase inhibitor project (AID 687037; call rule not given here); conditions: Cy5-DNA-NS3h complex fluorescence interference counterscreen
[4] = Wnt pathway potentiators raising nuclear beta-catenin – imaging, WNT3A-conditioned medium, mouse C2C12, NPC library, primary screen (AID 1117326; in the data active means nuclear beta-catenin stimulation mostly above about 4.2%, no sharp cut-off; inactive means mostly below about 10%); conditions: stronger effect = higher value
[5] = stimulators of insulin release from INS-1E, primary screen, cell-based, 5 mM glucose, NPC library (AID 1117329;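 active means compound raises insulin release from rat beta cells at 5 mM glucose, no numeric limit stated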); conditions: rat INS-1E insulin secretion, at 10 µM, stronger effect = higher value
[6] = growth inhibition of GSK3B-pretreated HCT116 cells – cell-based, CellTiter-Glo, 0.2 to 20 µM (AID 1117336;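 active means compounds lowering colon cancer cell viability after pretreatment blocking the GSK3B kinase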); conditions: HCT116 viability after GSK3B inhibitor, at 20 µM, stronger effect = higher value
[7] = inhibition of endothelial tube formation, primary screen, imaging, VEGF stimulated, CD31 staining, tube area, NPC library (AID 1117340;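 active means compound that reduces growth-factor-driven endothelial tube area in a mixed cell culture, no cutoff stated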); conditions: VEGF-stimulated ADSC/ECFC co-culture, at 10 µM, stronger effect = higher value
[8] = GLP1 release stimulators, primary, NCI-H716, NPC library (AID 1117341;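 active means compound raises GLP1 secretion from the human gut endocrine cells, with no numeric limit stated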); conditions: NCI-H716 cells, at 10 µM, stronger effect = higher value
[9] = HCT116 colon cancer cell growth inhibition, primary screen, CellTiter-Glo luminescence, NPC library (AID 1117342;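 active means compounds that lower survival of HCT116 colon cancer cells in the luminescence readout, no numeric limit stated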); conditions: at 20 µM (top of the series)
[10] = reduced SW480 viability measured with CellTiter-Glo, NPC library, primary (AID 1117343;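 active means compounds that lower viability of the colon cancer cells in the luminescence readout, with no numeric limit stated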); conditions: CellTiter-Glo luminescence; at 20 µM (top of the series)
[11] = NPC library primary testing for decreased DLD-1 cell viability via CellTiter-Glo (AID 1117346;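 active means compounds that lower survival of DLD-1 colon cancer cells in the luminescence readout, no cutoff given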); conditions: DLD-1 viability, CellTiter-Glo luminescence; at 20 µM (top of the series)
[12] = biological target: 6-phosphogluconate dehydrogenase, decarboxylating (Homo sapiens) (UniProt P52209); experiment: inhibition of human phosphogluconate dehydrogenase – biochemical, recombinant enzyme, NADPH absorbance, primary screen (AID 1159550;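 active means at least 20% inhibition of 6-phosphogluconate dehydrogenase activity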); conditions: recombinant 6PGD, NADPH absorbance 341 nm; at 10 µM; stronger effect = higher value
Chain of 6-phosphogluconate dehydrogenase, decarboxylating (Homo sapiens) (P52209 whole entry, looked up): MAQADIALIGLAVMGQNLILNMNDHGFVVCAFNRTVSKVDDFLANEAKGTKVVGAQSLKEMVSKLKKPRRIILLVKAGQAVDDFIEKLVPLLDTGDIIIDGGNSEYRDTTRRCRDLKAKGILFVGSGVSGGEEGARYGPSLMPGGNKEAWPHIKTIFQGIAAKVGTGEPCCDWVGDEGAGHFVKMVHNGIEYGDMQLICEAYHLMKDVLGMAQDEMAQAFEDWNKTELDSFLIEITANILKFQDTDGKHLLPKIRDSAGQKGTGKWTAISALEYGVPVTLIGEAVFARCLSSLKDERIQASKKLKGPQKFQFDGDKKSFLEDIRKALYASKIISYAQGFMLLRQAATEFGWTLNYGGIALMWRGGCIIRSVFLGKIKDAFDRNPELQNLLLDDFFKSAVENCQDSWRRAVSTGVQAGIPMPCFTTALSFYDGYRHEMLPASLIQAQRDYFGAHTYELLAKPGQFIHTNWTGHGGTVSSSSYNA

Compound	parasite load remaining [1]	viability [1]	inhibition [2]	fluorescence ratio (interference) [3]	nuclear beta-catenin stimulation ([4]; at 10 µM)	nuclear beta-catenin stimulation ([4]; stimulation, at 2 µM) [%]	insulin secretion stimulation [5]	viability decrease [6]	tube area decrease [7]	GLP1 secretion stimulation [8]	inhibition of viability [9]	viability decrease (inhibition) [10]	viability decrease (inhibition) [11]	inhibition [12]
CCCC(C(=O)OCCN(CC)CC)(c1ccccc1)c1ccccc1	-0.02% (active) and 10.3% (inactive) and 0.005% (inactive)	85.1% and 64.2% and 90.3%	-6% (inactive)	0.9 (inactive)	0% (inactive)	1.1	5.7% (inactive)	52.5% (active)	9.6% (inactive)	11.5% (inactive)	86.3% (active)	76.5% (active)	62.5% (active)	3.92% (inactive)
C=CCc1ccccc1OCC(O)CNC(C)C (stereo not given)	48.8% (inactive) and 53.9% (inactive) and 74.6% (inactive)	101% and 91.5% and 140%	-4% (inactive)	1 (inactive)	0.1% (inactive)	-0.5	2.2% (inactive)	-6.8% (inactive)	-1.1% (inactive)	1.4% (inactive)	34.3% (inactive)	27.3% (inactive)	12% (inactive)	-12.3% (inactive)
C#CCN(C)Cc1ccccc1	33.9% (inactive) and 101% (inactive) and 59.8% (inactive)	48.5% and 89.5% and 94.1%	-3% (inactive)	1 (inactive)	2.1% (inactive)	3.2	4.5% (inactive)	23.6% (inactive)	3.1% (inactive)	2.3% (inactive)	2.23% (inactive)	-22.7% (inactive)	2.6% (inactive)	0.126% (inactive)
CN(C)CCOC(=O)COc1ccc(Cl)cc1	72.9% (inactive) and 143% (inactive)	96.7% and 93.9%	0% (inactive)	1 (inactive)	-0.6% (inactive)	1	1.2% (inactive)	-0.8% (inactive)	-34.4% (inactive)	1.2% (inactive)	7.1% (inactive)	-16% (inactive)	-7.4% (inactive)	17.7% (inactive)
Cn1c(=O)c2c(ncn2C)n(C)c1=O	89.2% (inactive) and 70.9% (inactive)	73.1% and 94.9%	-2% (inactive)	1 (inactive)	0.2% (inactive)	3.1	4.3% (inactive)	-1.7% (inactive)	16.4% (inactive)	-0.2% (inactive)	-8.8% (inactive)	-11.7% (inactive)	7.2% (inactive)	8.55% (inactive)
C[n+]1cc2c3c(ccc2c2ccc4cc5c(cc4c21)OCO5)OCO3	-0.155% (inactive) and -0.085% (inactive)	0.535% and 0%	-2% (inactive)	1 (inactive)	32.4% (inactive)	1.3	-3.7% (inactive)	99.8% (active)	104% (active)	27.5% (active)	102% (active)	141% (active)	105% (active)	11.1% (inactive)
COC(=O)Nc1nc2ccc(C(=O)c3cccs3)cc2[nH]1	–	–	-5% (inactive)	0.9 (inactive)	80.4% (active)	81.3	-0.3% (inactive)	69.2% (active)	105% (active)	-3.1% (inactive)	60.8% (active)	22.9% (inactive)	58.6% (active)	-7.55% (inactive)
O=C(Nc1ccc([N+](=O)[O-])cc1Cl)c1cc(Cl)ccc1O	-1.67% (inactive) and -1.04% (inactive) and -2.1% (inactive)	26.1% and 53.7% and 67.1%	-2% (inactive)	1 (inactive)	56.2% (active)	33.1	-1.7% (inactive)	99.7% (active)	103% (active)	3.3% (inactive)	107% (active)	120% (active)	102% (active)	9.61% (inactive)
Cc1oncc1C(=O)Nc1ccc(C(F)(F)F)cc1	174% (inactive) and 159% (inactive) and 30% (inactive)	94.2% and 84.7% and 88.5%	-2% (inactive)	1 (inactive)	15.4% (inactive)	3.9	-1.5% (inactive)	40% (inactive)	32% (inactive)	9% (inactive)	38.7% (inactive)	39.1% (inactive)	22% (inactive)	-7% (inactive)
Cn1cnc2c1c(=O)[nH]c(=O)n2C	101% (inactive) and 137% (inactive) and 62.6% (inactive)	101% and 74.3% and 103%	-5% (inactive)	1 (inactive)	0.9% (inactive)	1	2.3% (inactive)	5% (inactive)	15.1% (inactive)	-0.4% (inactive)	6.3% (inactive)	-8.1% (inactive)	-19.1% (inactive)	-1.33% (inactive)
CN(C)CCCN1c2ccccc2Sc2ccc(C(F)(F)F)cc21	–	–	-5% (inactive)	1 (inactive)	41.9% (active)	3.5	5.8% (inactive)	68.5% (active)	45.1% (active)	17.9% (inactive)	88.7% (active)	137% (active)	101% (active)	1.69% (inactive)

— PubChem BioAssay
